# Measured values: PubChem BioAssay (EPA / NIEHS)
# Several values for one entry are separate records, joined by “and”; a condition that tells them apart may be missing. Equal values may be shown once. The source holds several records for some structures; these can differ, active in one and inactive in another. Activity calls are given as the source filed them. The calls were made as follows: active = hit-call score of the fitted dose curve at least 0.9, where 1 is the maximum; inactive = score below 0.9.
# Columns and labels:
# [1] = read-out: Tissue Factor, F3 (gene 2152); test: BSK_CASM3C_TissueFactor: BioMAP Diversity Plus: CASM3C Assay for Tissue Factor Biomarker Activity (AID 2283052); settings: primary human coronary artery smooth muscle cells; actives raise or lower the signal;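 also: cell surface tissue factor protein level read by ELISA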
# [2] = read-out: Interferon-gamma inducible Protein 10 (IP10), CXCL10 (gene 3627); test: BSK_hDFCGF_IP10: BioMAP Diversity Plus: hDFCGF Assay for Interferon-gamma inducible Protein 10 (IP10) Biomarker Activity (AID 2283053); settings: primary human foreskin fibroblasts; actives raise or lower the signal
# In short: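 IP-10 levels, quantified by ELISA, are taken from human foreskin fibroblast cultures 24 h after chemical treatment, with DMSO serving as negative control and baseline for bidirectional analysis.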
# [3] = read-out: Urokinase-type plasminogen activator receptor (uPAR), PLAUR (gene 5329); test: BSK_CASM3C_uPAR: BioMAP Diversity Plus: CASM3C Assay for Urokinase-type plasminogen activator receptor (uPAR) Biomarker Activity (AID 2283054); settings: primary human coronary artery smooth muscle cells; actives raise or lower the signal;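 also: cell-surface uPAR protein level quantified by ELISA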
# [4] = read-out: Vascular cell adhesion molecule 1 (VCAM1), VCAM1 (gene 7412); test: BSK_CASM3C_VCAM1: BioMAP Diversity Plus: CASM3C Assay for Vascular cell adhesion molecule 1 (VCAM1) Biomarker Activity (AID 2283055); settings: primary human coronary artery smooth muscle cells; actives raise or lower the signal;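 also: VCAM-1 protein level quantified by ELISA on the cells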
# [5] = read-out: Collagen III, COL3A1 (gene 1281); test: BSK_hDFCGF_CollagenIII: BioMAP Diversity Plus: hDFCGF Assay for Collagen III Biomarker Activity (AID 2283056); settings: primary human foreskin fibroblasts; actives raise or lower the signal
# In short: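 ELISA readout of Collagen III in human dermal (foreskin) fibroblasts, taken 24 h post-treatment. Gain or loss relative to DMSO vehicle fitted in both directions.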
# [6] = read-out: Epidermal growth factor receptor (EGFR), EGFR (gene 1956); test: BSK_hDFCGF_EGFR: BioMAP Diversity Plus: hDFCGF Assay for Epidermal growth factor receptor (EGFR) Biomarker Activity (AID 2283057); settings: primary human foreskin fibroblasts; actives raise or lower the signal
# In short: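 Measured by ELISA: EGFR levels on primary human foreskin fibroblasts 24 h after chemical treatment, analysed relative to DMSO with bidirectional fitting.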
# [7] = read-out: Interleukin-8 (IL8), CXCL8 (gene 3576); test: BSK_hDFCGF_IL8: BioMAP Diversity Plus: hDFCGF Assay for Interleukin-8 (IL8) Biomarker Activity (AID 2283058); settings: primary human foreskin fibroblasts; actives raise or lower the signal
# In short: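 IL-8 levels read by ELISA at 24 hours after dosing human skin fibroblast cultures. Parallel SRB staining assessed overt cytotoxicity, and gain or loss of signal was fitted against DMSO control.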
# [8] = BSK_hDFCGF_Proliferation: Cell Proliferation Assessment in the BioMAP Diversity Plus: hDFCGF Assay (AID 2283059); settings: primary human foreskin fibroblasts;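 also: curves fitted for both rise and fall of signal versus DMSO baseline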
# In short: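 This proliferation readout used SRB total-protein staining of human foreskin fibroblasts […], normalized to DMSO with bidirectional curve fitting.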
# [9] = read-out: Macrophage colony-stimulating factor (MCSF), CSF1 (gene 1435); test: BSK_hDFCGF_MCSF: BioMAP Diversity Plus: hDFCGF Assay for Macrophage colony-stimulating factor (MCSF) Biomarker Activity (AID 2283060); settings: primary human foreskin fibroblasts; actives raise or lower the signal
# In short: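 M-CSF levels read by ELISA at 24 h post-dosing in human skin fibroblasts. Parallel cultures stained with SRB assessed cytotoxicity at the same time point; response fitted in both directions against the DMSO baseline.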
# [10] = BSK_hDFCGF_SRB: Viability Assessment in the BioMAP Diversity Plus: hDFCGF Assay (AID 2283061); settings: primary human foreskin fibroblasts;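 also: cells exposed to compound for 24 h before the read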
# In short: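 Viability was read as total protein: after 10% TCA fixation, wells were stained with 0.1% sulforhodamine B and read at 560 nm. Primary human foreskin fibroblasts were dosed for 24 h, with bidirectional fitting versus DMSO.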
SMILES,outcome [1],outcome [2],outcome [3],outcome [4],outcome [5],outcome [6],outcome [7],outcome [8],outcome [9],outcome [10],AC50 [2],AC50 [3],AC50 [9],AC50 [5],AC50 [7],AC50 [8],AC50 [10],AC50 [1],AC50 [4],AC50 [6]
CC1=C(C(=O)Nc2ccccc2)SCCO1,inactive,inactive,inactive,inactive,inactive,inactive,inactive,inactive,inactive,inactive,,,,,,,,,,
N#Cc1cc(Br)c(O)c(Br)c1,inactive,,,inactive,inactive,inactive,inactive,inactive,inactive,inactive,10.9 µM (active),405 nM (active),,,,,,,,
COc1nc(NC(C)C)nc(NC(C)C)n1,inactive,inactive,inactive,inactive,inactive,inactive,inactive,inactive,inactive,inactive,,,,,,,,,,
O=C(O)COc1nc(Cl)c(Cl)cc1Cl,inactive,inactive,inactive,inactive,inactive,inactive,inactive,inactive,inactive,inactive,,,,,,,,,,
COC(=O)C=C(C)OP(=O)(OC)OC,inactive,inactive,inactive,inactive,inactive,inactive,inactive,inactive,,inactive,,,0.157 µM (active),,,,,,,
CCc1nn(C)c(C(=O)NCc2ccc(C(C)(C)C)cc2)c1Cl,inactive,,inactive,inactive,,inactive,,,,,28.8 µM (active),,23.9 µM (active),20 µM (active),35.4 µM (active),20 µM (active),27.5 µM (active),,,
COC(=O)C(C)Oc1ccc(Oc2ccc(Cl)cc2Cl)cc1 (stereo not drawn),inactive,inactive,inactive,inactive,inactive,inactive,inactive,inactive,inactive,inactive,,,,,,29.5 µM (active) and 36.7 µM (active),,,,
CCCCNC(=O)OCC#CI,inactive,,,,,inactive,,,,,3.5 µM (active) and 5.34 µM (active),12.7 µM (active) and 13.9 µM (active),5.14 µM (active) and 9.67 µM (active),7.69 µM (active) and 7.7 µM (active),10.2 µM (active) and 11 µM (active),134 nM (active) and 534 nM (active),12.4 µM (active) and 3.49 µM (active),24.6 µM (active),11.1 µM (active) and 14.6 µM (active),11.6 µM (active)
CCCN(CCC)c1c([N+](=O)[O-])cc(S(N)(=O)=O)cc1[N+](=O)[O-],inactive,inactive,,,inactive,inactive,inactive,,inactive,,32.5 µM (active) and 31.4 µM (active),34.5 µM (active) [middle of 4 runs],32.9 µM (active) and 30.5 µM (active) and 31.2 µM (active),30.9 µM (active) and 16.5 µM (active),34.5 µM (active),24.3 µM (active) [middle of 4 runs],21.1 µM (active) and 29.3 µM (active) and 31.4 µM (active),21.1 µM (active) and 34.7 µM (active) and 30.7 µM (active),36.4 µM (active) [middle of 4 runs],
CCCCC(CC)COC(=O)c1ccccc1C(=O)OCC(CC)CCCC (stereo not drawn),inactive,,inactive,inactive,inactive,inactive,inactive,,inactive,inactive,16.6 µM (active),,,,,4.85 µM (active),,,,
Fc1ccc(Oc2ccnc3cc(Cl)cc(Cl)c23)cc1,inactive,,inactive,inactive,,inactive,inactive,,,,24.3 µM (active),,16.4 µM (active),12.1 µM (active),,11.7 µM (active),15.3 µM (active),,,
CCCC1COC(Cn2cncn2)(c2ccc(Cl)cc2Cl)O1 (stereo not drawn),inactive,inactive,inactive,inactive,inactive,inactive,inactive,,inactive,inactive,,,,,,4.49 µM (active),,,,
COc1ccc(C(c2ccc(OC)cc2)C(Cl)(Cl)Cl)cc1,inactive,,inactive,inactive,inactive,inactive,inactive,,,,20 µM (active),,9.16 µM (active),,,6.21 µM (active),11 µM (active),,,
